# In the OligoGym collection:
# Molecular target: TGFB1I1
# Test: pooled miR-30 sensor sort-seq; sequence = guide strand
# Conditions: shRNA
# Further: reference of the scale not given here.
row,Sequence,sensor-assay potency score (higher = more potent)
1,TTAAGTTCCTGAAGCAACCGAT,-0.211
2,TGAGACATGATTTCATCTGTGA,0.918
3,TTCCTGAAGCAACCGATCTAGC,-0.825
4,TTTATTGCAGGAGCCACAGAGG,-1.1
5,TTGTGGAGCTCACCACCGGTGG,-1.9
6,TTTTCTTATCTTCAGACTGGTC,-0.967
7,TTTGTGGAGCTCACCACCGGTG,-1.15
8,TAAGTTCCTGAAGCAACCGATC,-1.43
9,TCATCTGTGATGTTGAACTGAG,-0.542
10,TTGTCTGTGTGCAATCCACTTT,0.0751

# Molecular target: THNSL1
# Test: as above
# Conditions: shRNA
row,Sequence,sensor-assay potency score (higher = more potent)
1,TTGCTCATTACCAACATCCTGT,0.41
2,TATCCTTTGCTTATCATTCTTA,0.234
3,TTGAGAATATCTATTGACGGTG,-0.169
4,TATAGGTGGAGTTAATAGCTGC,-0.591
5,TTCTTTAATCTTTAAAGCCTGC,-0.791
6,TATACTAGAAAAACATTTCTGT,0.647
7,TTTGTCTCCAACAAGAGAGTGG,-0.0448
8,TATGACACAACAACCTAGTTTC,-0.543
9,TATCTGTGCTCTTTCTACGTAG,-0.49
10,ATCTAGTAGAGGTACATCCAGG,-1.3
11,TATAATTGCAACTTGGTGGGAT,0.997
12,TTTGAGAATATCTATTGACGGT,-0.0842

# Molecular target: THOC7
# Test: as above
# Conditions: shRNA
row,Sequence,sensor-assay potency score (higher = more potent)
1,TAATGTGTGAAAGATGCTCTAA,0.0139
2,TTTTCGTATTCGTTTTGCTTGA,-0.919
3,TAATTCTCCGATCATCTCCAGC,-0.503
4,TTCGTATTCGTTTTGCTTGAAG,-0.51
5,TTCCTGAGCTTCTTCTACCTCT,-0.111
6,TTTTGCTTGAAGAATTTGCTTT,-0.308
7,TTTCCGTCTCAATTCCAGCTTA,-0.243
8,TATGCTACATTCTATTTCCTTG,-0.777
9,TAAGAAGAACATGAAACTGTTT,-0.283
10,TTTAATGAAACTCTTCACTAGC,0.0596
11,TTTGCTTGAAGAATTTGCTTTT,-0.209

# Molecular target: TIMM44
# Test: as above
# Conditions: shRNA
row,Sequence,sensor-assay potency score (higher = more potent)
1,TTTACTGACTTCGTGAAGGCTC,0.133
2,TGACATTATCTAGCAAGCCGGA,-1.13
3,TTCCGTAGCACCTCGCTCGTCC,1.18
4,TTCTCTTCCGGAGTCGCTGGGG,-0.531
5,TAGCTTCATAGCACCAGTCTTT,-0.701
6,TTCGTCATACTTCATCTTCATC,-1.59
7,ATCACTTTTACTGACTTCGTGA,0.235
